Records with an inconclusive call do not appear. Entries that show only a call come without a potency. Active and inactive are the calls of the source. Calls come from the whole dose curve; as a rule, active = well fitted activation curve with a large enough effect; inconclusive = small, poorly fitted or top-dose-only effect; inactive = no such curve, though single readings can be large or run the other way.

Chain of Cellular tumor antigen p53 (Homo sapiens) (P04637 whole entry, looked up): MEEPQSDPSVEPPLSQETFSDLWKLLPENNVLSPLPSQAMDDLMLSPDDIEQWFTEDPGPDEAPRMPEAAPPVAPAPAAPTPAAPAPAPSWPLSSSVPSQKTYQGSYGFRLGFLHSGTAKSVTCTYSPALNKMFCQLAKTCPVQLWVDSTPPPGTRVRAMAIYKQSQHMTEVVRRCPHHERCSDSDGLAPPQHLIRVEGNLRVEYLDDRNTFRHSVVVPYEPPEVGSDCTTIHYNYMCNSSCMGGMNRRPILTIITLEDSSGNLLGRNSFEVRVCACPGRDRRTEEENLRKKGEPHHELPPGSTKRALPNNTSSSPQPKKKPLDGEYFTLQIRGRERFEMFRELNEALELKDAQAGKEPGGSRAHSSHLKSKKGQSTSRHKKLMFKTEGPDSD

The test has as its target Cellular tumor antigen p53 (Homo sapiens) (UniProt P04637). In words: Confirmatory qHTS for small molecule compounds that upregulate eGFP-tagged delta133p53alpha (in C-terminal) cells. The note with it: delta133p53alpha-eGFP (C-terminal) reporter cells, GFP fluorescence upregulation; series mostly up to 57.5 µM. An excerpt:
Assay Development and Screening Technology
National Center for Advancing Translational Sciences (NCATS),
National Institute of Health (NIH), Rockville, Maryland
Cellular senescence (CS) is one of the hallmarks of aging and age-related diseases. Senescent cells are characterized by an irreversible growth arrest, an increase in senescence-associated beta-galactosidase (SA-beta-gal) activity and p16INK4a expression, an activation of the DNA damage response pathways, and the emergence of a senescence-associated secretory phenotype (SASP).
Delta133p53alpha, a human/primate-specific p53 protein isoform, delays or inhibits the induction of CS and SASP in various types of human cells, including progeria-derived fibroblasts, primary normal astrocytes, and CD8+ T lymphocytes. Induction of delta133p53alpha with small molecule compounds may provide therapeutic opportunities for inhibition of senescence/SASP-associated pathologies in progeria syndromes, astrocyte-mediated neuroprotection in neurodegenerative diseases, and possibly prevention and treatment of a wider range of senescence- and aging-associated diseases.
Here we report the development and validation of a cell-based quantitative high throughput screening (qHTS) assay in 1,536-well format. This qHTS assay uses the NCI-H358 cell line with doxycycline-inducible expression of enhanced green fluorescent protein (eGFP)-tagged delta133p53alpha, which allows efficient and highly quantitative measurement of the protein levels.
PROTOCOL TABLE (as described by Inglese J, Shamu CE and Guy RK. 2007)
SEQUENCE No. (e.g., 1, 2, 3, etc.); […] (e.g., Cells, Incubation, Reagent, etc.); VALUE; DESCRIPTION.
1; Cells; 4uL; 800 doxycycline treated cells / well in doxycycline-free media, 1536-well black, clear-bottom low base Aurora microplates.
2; Compounds; 23 nL; Kalypsis pin tool (Wako) equipped with 1536-well pin heads, 5-azacytidine positive control.
3; Incubation; 24 hr; 37C, 5% CO2; 95% relative humidity.
4; Aspiration; 1x; BioTek EL406 washer dispenser (Agilent).
5; Fixing; 3.5% paraformaldehyde, BioTek EL406 washer dispenser (Agilent).
6; Washing; 1x PBS; BioTek EL406 washer dispenser (Agilent).
7; Nuclei staining; 1:1000 dilution of Hoechst 33342 (Thermofisher), BioTek EL406 washer dispenser (Agilent).
8; Incubation; 20 min; in the dark at room temperature.
9; Washing; 2x, 1x PBS (ThermoFisher), BioTek EL406 washer dispenser (Agilent).
10; Reagent; 10 uL; 1x PBS per well, sealed with clear adhesive tape.
11; Detection; Fluorescence, Acumen eX3 laser scanning cytometer (STP Labtech), GFP filters […].
NOTES (numbers refer to sequence numbers above).
1. NCI-H358 cells expressing eGFP-tagged delta133p53alpha were grown in T75 culture flasks and treated with doxycycline for 24h, at 10 ng/ml for eGFP-D133p53a cells (N-terminal cell) and 100 ng/ml for D133p53a-eGFP cells (C-terminal cells). Cells were trypsinized, counted using a Counted 3 Automated Cell Counter (Thermo Fisher), and diluted to a concentration of 200,000 cells/ml. A Multidrop Combi Reagent Dispenser (ThermoFisher) was used to dispense 800 cells/well in […] of doxycycline-free media, into 1536-well black/clear bottom low base plates (AuroraMicroplates).
2. After plating cells, 23 nl of compound library, DMSO vehicle control or positive control (5-azacytidine) were transferred by Pin Tool (Wako). The plate map layout was the same for each plate: (column 1) non-doxycycline treated cells + DMSO vehicle control; (column 2) doxycycline treated cells + DMSO vehicle control baseline; (column 3) doxycycline treated cells + positive control 57.5 uM final concentration 5-azacytidine; (column 4) doxycycline treated cells + serial dilution of 5-azacytidine, 16-point 1:2 titration spanning 1.8 nM to […] final concentration; (columns 5-48) doxycycline treated cells + titration of library compounds.
3. Cells were incubated at 37 °C, 5 % CO2, 95% RH with breathable metal lid for 24h.
4-10. […]
In general terms: In qHTS, concentration-response curves come from the screen itself.
`CN(C)CCCC1(c2ccc(F)cc2)OCc2cc(C#N)ccc21` (stereo not given): the Potency entry is “inactive”.
As for `N#Cc1cc([N+](=O)[O-])c2sc(C(N)=O)[n+]([O-])c2c1`, the entry is “inactive”.
As for `CCCC(=O)NCCc1c2n(c3ccc(OC)cc13)CCCc1ccccc1-2`, the entry is “inactive”; as for `CCCCCCCCCCCCCCCCCCOC[C@H](COP(=O)([O-])OCC[N+](C)(C)C)OC`, “inactive”; as for `CCN1CCCC1CNC(=O)c1cc(S(=O)(=O)CC)c(N)cc1OC` (stereo not given), “inactive”.
As for `Cc1cc(O)c2c(c1)C(=O)c1cc(O)cc(O)c1C2=O`, the figure is 21.7 µM (active); as for `CCN1CCCC1CNC(=O)c1cc(S(N)(=O)=O)ccc1OC` (stereo not given), “inactive”.
Take `Brc1c(Br)c(Br)c2[nH]cnc2c1Br`: the Potency was 21.7 µM (active).
`CC1c2cccc(O)c2C(O)=C2C(=O)C3(O)C(O)=C(C(N)=O)C(=O)C(N(C)C)C3C(O)C21` (stereo not given): the Potency was 0.0061 µM (active).
In the case of `O=C1NCc2c1c1c3ccccc3[nH]c1c1[nH]c3ccccc3c21`, the Potency is 27.3 µM (active).
As for `Cc1cc(C)c(/C=C2\C(=O)Nc3ccccc32)[nH]1`, the figure is 7.69 µM (active); as for `CC12C(=O)OC(=O)C1(C)C1CCC2O1` (stereo not given), 4.85 µM (active); as for `O=C1C(SCCO)=C(SCCO)C(=O)c2ccccc21`, 9.68 µM (active).
In the case of `O=C1N(c2ccccc2)c2ccccc2C1(Cc1ccncc1)Cc1ccncc1`, the Potency entry was “inactive”.
The value for `CSc1ccccc1N1CCN(CCCCCC(=O)NC2CCCc3ccccc32)CC1` (stereo not given) was “inactive”; that for `NS(=O)(=O)c1ccc(-n2nc(C(F)(F)F)cc2-c2ccc(Cl)cc2)cc1` was “inactive”; that for `Cc1ccc(S(=O)(=O)N[C@@H](Cc2ccccc2)C(=O)CCl)cc1` was 15.3 µM (active).
The value for `Cn1cc(C2=C(c3ccc(Cl)cc3Cl)C(=O)NC2=O)c2ccccc21` was 0.968 µM (active); that for `CN(C)S(=O)(=O)c1ccc2c(c1)/C(=C/c1cc3c([nH]1)CCCC3)C(=O)N2` was 0.769 µM (active).
Consider `CN(C)C(=O)C(CCN1CCC(O)(c2ccc(Cl)cc2)CC1)(c1ccccc1)c1ccccc1`, for which the Potency result was “inactive”.
With `O=Nc1c(-c2c(O)[nH]c3cc(Br)ccc23)[nH]c2ccccc12`, the Potency entry was “inactive”.
As for `CCCCS(=N)(=O)CCC(N)C(=O)O` (stereo not given), the entry is “inactive”; as for `Cn1c(=O)c2[nH]c(-c3ccccc3)nc2n(C)c1=O`, “inactive”.
As for `Cn1cnc2c(NCc3ccccc3)nc(NCCO)nc21`, the entry is “inactive”; as for `N=S(=O)(O)Cc1noc2ccccc12`, “inactive”; as for `CC(=O)N[C@@H](CS)C(=O)O`, “inactive”.
As for `CC(=O)SC1CC2=CC(=O)CC[C@]2(C)C2CC[C@@]3(C)C(CC[C@@]34CCC(=O)O4)C12` (stereo not given in full), the entry is “inactive”; as for `O=C(N[C@@H](Cc1ccccc1)C(=O)CCl)OCc1ccccc1`, 3.85 µM (active).
On to `Nc1nc(Cl)nc2c1ncn2[C@@H]1O[C@H](COP(=O)(O)OP(=O)(O)OP(=O)(O)O)[C@@H](O)[C@H]1O`, for which the Potency result was “inactive”.
Turning to `C[C@]12CC[C@@H]3c4ccc(O)cc4C[C@@H](CCCCCCCCCS(=O)CCCC(F)(F)C(F)(F)F)[C@H]3[C@@H]1CC[C@@H]2O` (stereo not given in full), the Potency result is “inactive”.
The value for `CC(C)(C(=O)O)c1ccc(C(O)CCCN2CCC(C(O)(c3ccccc3)c3ccccc3)CC2)cc1` (stereo not given) was “inactive”; that for `C#C[C@]1(O)CC[C@H]2[C@@H]3CCC4=Cc5oncc5CC4(C)[C@H]3CCC21C` (stereo not given in full) was “inactive”.
Regarding `O=[N+]([O-])c1ccc2c(c1)S(=O)(=O)C=C2`, the Potency was 8.63 µM (active).
Turning to `O=C1NC(=O)c2cc(Nc3ccccc3)c(Nc3ccccc3)cc21`, the Potency is 9.68 µM (active).
The value for `CC(C)(C)c1ccc(S(=O)(=O)/C=C/C#N)cc1` was 13.7 µM (active); that for `COc1cc2c(cc1OC)-c1cc(=Nc3c(C)cc(C)cc3C)n(C)c(=O)n1CC2` was “inactive”; that for `Brc1c(Br)c(Br)c2n[nH]nc2c1Br` was “inactive”.
The value for `O=C(c1cc(O)c(O)c([N+](=O)[O-])c1)c1ccccc1F` was “inactive”; that for `COc1ccc(/C=C2\COc3ccc(C)cc3C2=O)cc1O` was 43.2 µM (active).
The value for `CCOC(=O)Nc1ccc(NCc2ccc(F)cc2)nc1N` was “inactive”.

(Values after PubChem BioAssay AID2060323 (National Center for Advancing Translational Sciences (NCATS), 2025).)
